The whole screen tested about 220,000 compounds, of which about 910 (0.41%) were called active. The sample holds actives, similar compounds and a random draw of the others, so the mix is not that of the screen.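 Rule for the calls: active = primary inhibition above the hit cutoff, then over 50% inhibition at one or more dose response concentrations (cut at about 23% in these data, passing the limit was not always enough); inconclusive = conflicting primary data, or primary hits not chosen for dose response; inactive = low primary inhibition, or under 50% at every dose.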 Results with a measured potency or affinity are listed apart.
What follows are compounds tested against Aminopeptidase N (Plasmodium falciparum (isolate 3D7)) (UniProt O96935) (assay: P. falciparum M1AAP inhibitors, biochemical, fluorogenic H-Leu-NHMec substrate, 1536-well (AID 1445;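 note: plate controls were DMSO full reaction for no effect and no enzyme background for full effect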)). Details: recombinant M1AAP, H-Leu-NHMec fluorogenic kinetic assay; at 30 µM, active compounds read high unless noted.
Aminopeptidase N (Plasmodium falciparum (isolate 3D7)), sequence (O96935 whole entry, looked up): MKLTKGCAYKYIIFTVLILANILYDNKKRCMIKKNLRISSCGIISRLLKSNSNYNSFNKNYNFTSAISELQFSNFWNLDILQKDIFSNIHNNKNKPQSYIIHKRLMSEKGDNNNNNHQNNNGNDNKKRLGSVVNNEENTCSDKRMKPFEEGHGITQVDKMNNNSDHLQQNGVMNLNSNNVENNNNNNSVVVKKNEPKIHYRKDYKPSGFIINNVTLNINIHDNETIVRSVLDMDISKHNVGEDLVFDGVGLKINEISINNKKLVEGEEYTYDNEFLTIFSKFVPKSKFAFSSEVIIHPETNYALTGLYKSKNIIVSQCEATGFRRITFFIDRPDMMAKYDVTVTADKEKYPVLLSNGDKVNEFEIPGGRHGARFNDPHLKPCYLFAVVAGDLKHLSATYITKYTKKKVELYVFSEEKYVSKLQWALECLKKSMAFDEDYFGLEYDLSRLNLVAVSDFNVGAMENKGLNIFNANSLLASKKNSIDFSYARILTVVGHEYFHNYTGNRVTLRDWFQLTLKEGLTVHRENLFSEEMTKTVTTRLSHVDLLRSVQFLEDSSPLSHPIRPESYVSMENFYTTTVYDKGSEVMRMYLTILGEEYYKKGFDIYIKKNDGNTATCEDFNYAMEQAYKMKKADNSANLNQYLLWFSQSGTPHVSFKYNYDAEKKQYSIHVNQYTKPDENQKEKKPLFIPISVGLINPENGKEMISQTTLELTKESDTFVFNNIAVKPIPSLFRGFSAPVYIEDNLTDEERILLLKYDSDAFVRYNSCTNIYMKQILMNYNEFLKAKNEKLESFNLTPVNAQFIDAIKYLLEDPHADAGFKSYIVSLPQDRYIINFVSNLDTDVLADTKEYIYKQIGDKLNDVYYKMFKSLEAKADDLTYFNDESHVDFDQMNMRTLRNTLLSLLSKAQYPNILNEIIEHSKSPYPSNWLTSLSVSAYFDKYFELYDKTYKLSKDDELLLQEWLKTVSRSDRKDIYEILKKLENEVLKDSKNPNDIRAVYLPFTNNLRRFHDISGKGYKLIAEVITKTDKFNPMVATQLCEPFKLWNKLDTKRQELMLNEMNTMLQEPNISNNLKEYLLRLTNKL

| Structure (SMILES) | inhibition |
| --- | --- |
| CCOc1ccccc1NC(=O)/C(C#N)=C/c1c(C)nn(-c2ccccc2)c1Cl | 4.31% (inactive) |
| Cc1nc(N)sc1C(=O)OCC(C)C | -4.36% (inactive) |
| CN(CCNC(=O)CCCOc1cc(=O)n(C)c2ccccc12)Cc1ccccc1 | 2.96% (inactive) |
| Cc1ccc(CSC2=Nc3ccccc3C3=NC(CC(=O)NCc4ccco4)C(=O)N23)cc1 (stereo not given) | 25.5% (active) |
| Cc1ccccc1C(=O)OCc1nnc(-c2ccc(Cl)cc2)o1 | 1.13% (inactive) |
| O=C1NC(=S)N/C1=C\c1cccc([N+](=O)[O-])c1 | -1.35% (inactive) |
| COC(=O)c1cc(NC(=S)N2CCN(C(=O)C3CCCO3)CC2)cc(C(=O)OC)c1 (stereo not given) | -0.88% (inactive) |
| Cc1ccc(S(=O)(=O)Nc2ccc(Cl)cc2C(=O)c2ccccc2)cc1 | 3.73% (inactive) |
| CC(C)CC(c1nnnn1CC1CCCO1)N1CCN(c2cccc(Cl)c2)CC1 (stereo not given) | 31.4% (active) |
| CCC1=NN2C(=N)/C(=C\c3cccn3-c3ccc(Cl)cc3)C(=O)N=C2S1 | 8.09% (inactive) |
| CCN1CCN(Cc2cc(=O)oc3ccc(Cl)cc23)CC1 | 1.72% (inactive) |
| Cc1ccc(C(=O)Nc2nc(=O)n(C(=O)C3CC3)s2)cc1 | 4.6% (inactive) |
| Cc1c(C(c2ccc(O)cc2)c2c(C)n(C)n(-c3ccccc3)c2=O)c(=O)n(-c2ccccc2)n1C | -4.97% (inactive) |
| O=C(CSc1nnc(SCc2ccccc2)s1)N/N=C/c1ccc(Cl)cc1Cl | 5.23% (inactive) |
| O=C(c1cccnc1)N1CCN(c2ccc([N+](=O)[O-])cc2Cl)CC1 | 7.28% (inactive) |
| COc1cc(/C=C/c2nc(-c3ccccc3O)n[nH]2)cc(OC)c1OC | 1.7% (inactive) |
| Cc1ccc(-n2c(=O)cc(N3CCc4ccccc4C3)[nH]c2=O)cc1 | 3.06% (inactive) |
| CC(=O)NS(=O)(=O)c1ccc(N=c2ssc3c2-c2cc(C)c(C)cc2NC3(C)C)cc1 | 13.3% (inactive) |
| CCC(=O)NC(=S)NNC(=O)COc1ccc(Br)cc1 | -1.75% (inactive) |
| O=C(c1ccco1)N1CCN(C(c2ccccc2Cl)c2nnnn2Cc2ccco2)CC1 (stereo not given) | 2.33% (inactive) |
| CC(C)N(C)C1CCN(C(=O)Nc2ccc(Cl)c(Cl)c2)CC1 | 6.97% (inactive) |
| CC(C)Cn1c(-c2ccncc2)n[nH]c1=S | -1.73% (inactive) |
| N#Cc1nc(-c2ccc(F)cc2)oc1NCCN1CCOCC1 | 3.45% (inactive) |
| CCC(c1nnnn1Cc1ccco1)N1CCC(C(N)=O)CC1 (stereo not given) | 10.1% (inactive) |
| Cc1ccc(NC(=O)Nc2sc(=S)n(C)c2C)cc1 | -0.53% (inactive) |
| COc1cccc(CNC(=O)C2CCN(S(=O)(=O)c3cccs3)CC2)c1 | 10.2% (inactive) |
| O=C(Nc1ccccc1Oc1ccccc1)c1cccc([N+](=O)[O-])c1 | 6.7% (inactive) |
| COc1cc(/C=C2\SC(=S)N(NS(=O)(=O)c3ccccc3)C2=O)cc(OC)c1OC | 20% (inactive) |

| Structure (SMILES) | inhibition |
| --- | --- |
| Cc1nn2c(=O)c(NC(=O)c3ccc(F)cc3)cnc2s1 | 6.66% (inactive) |
| O=[N+]([O-])c1cc(C(F)(F)F)ccc1N/N=C/c1cc2ccccc2nc1Cl | -1.36% (inactive) |
| CCOC(=O)C1(C(F)(F)F)N=C(C(F)(F)F)Nc2cc(C)c(C)cc21 (stereo not given) | 1.48% (inactive) |
| Cc1ccc(C)c(-n2c(SCC(=O)NC(C(=O)O)C(C)C)nnc2-c2cccc(Cl)c2)c1 (stereo not given) | 0.37% (inactive) |
| O=S(=O)(NCc1ccccn1)c1cccc2nsnc12 | 3.36% (inactive) |
| CN1CCN(Cc2nc3ccccc3c(=O)n2Cc2nc(-c3ccc4ccccc4c3)cs2)CC1 | -1.75% (inactive) |
| COc1ccc(OC)c(CC(NC(C)=O)C(=O)NC2CCN(c3nc(OC)nc(OC)n3)CC2)c1 (stereo not given) | 4.38% (inactive) |
| Cc1cccc(C)c1NC(=O)C1C2C=CC(C2)C1C(=O)NCc1ccccn1 (stereo not given) | 15.1% (inactive) |
| COc1ccc(-n2nnnc2SCC(=O)N2CCCC2)cc1OC | 0.63% (inactive) |
| N#CC(=NCc1cccnc1)C1=C(O)c2ccccc2C1=O | -2.18% (inactive) |
| CCOC(=O)C(NC(=O)c1ccccc1Cl)(Nc1ccc(C)c(C)c1)C(F)(F)F (stereo not given) | 3.71% (inactive) |
| CCOC(=O)c1c(C)[nH]c(C(=O)Nc2ccc(C)c(Cl)c2)c1C | -6.14% (inactive) |
| CC(=O)Nc1c(S(=O)(=O)c2ccccc2)c2nc3ccccc3nc2n1Cc1ccccc1 | 22.9% (inactive) |
| Cc1cc2oc(=O)cc(CN3CCC(C)CC3)c2cc1Cl | 0.59% (inactive) |
| COc1cccc(NC(=O)C2CCCN2C(=O)Nc2cccc(F)c2)c1 (stereo not given) | 14.7% (inactive) |
| CCOC(=O)CSc1nc(C)c2cccc(C)c2n1 | 0.76% (inactive) |
| CCCc1cc(=O)oc2c(CN3CCOCC3)c(O)ccc12 | 21.8% (inactive) |
| Cc1ccc(CNC(=O)CCc2ccc(S(=O)(=O)NCC(C)C)cc2)cc1 | 8.45% (inactive) |
| Cc1cc(C(=O)NCc2cccs2)nn1C | 3.72% (inactive) |
| O=C(Cn1nnc2ccccc2c1=O)N[C@@H](Cc1ccccc1)C(=O)O | 2.79% (inactive) |
| COCC(=O)N(Cc1cc2cc(OC)ccc2[nH]c1=O)c1ccccc1 | 7% (inactive) |
| Cc1ccc([N+](=O)[O-])cc1NC(=O)Nc1ccc(S(N)(=O)=O)cc1 | -7.81% (inactive) |
| CCc1[nH]c(=O)c(C#N)c2c1CSC(C)(C)C2 | 10.3% (inactive) |
| O=C(O)CSc1nc(-c2cccs2)cc(C(F)(F)F)n1 | -2.67% (inactive) |
| CC12CC(NC(=O)N1Cc1ccccc1)c1ccccc1O2 (stereo not given) | 25.3% (active) |
| CN(CC(=O)N1CCCCCC1)S(=O)(=O)c1ccc(Br)s1 | 8.78% (inactive) |
| COc1cc(/C=C2\SC(=O)N(c3ccc(Cl)cc3)C2=O)cc([N+](=O)[O-])c1O | 8.85% (inactive) |
